Reference: paper PMC4336329 (PLoS ONE, 2015)
Among all 310,000 compounds or so, about 14,000 (4.5%) showed an effect of 50% or more. The effect is printed as a negative number. The list comes from a sample in which strong results are over-represented; it also holds similar structures and randomly drawn compounds.

biological target: human ether-à-go-go-related gene (hERG) potassium channel (human, UniProt Q12809); assay: primary screen, population patch clamp on CHO cells stably expressing hERG; higher = less effect of the substance
Sequence (Q12809 whole entry, looked up): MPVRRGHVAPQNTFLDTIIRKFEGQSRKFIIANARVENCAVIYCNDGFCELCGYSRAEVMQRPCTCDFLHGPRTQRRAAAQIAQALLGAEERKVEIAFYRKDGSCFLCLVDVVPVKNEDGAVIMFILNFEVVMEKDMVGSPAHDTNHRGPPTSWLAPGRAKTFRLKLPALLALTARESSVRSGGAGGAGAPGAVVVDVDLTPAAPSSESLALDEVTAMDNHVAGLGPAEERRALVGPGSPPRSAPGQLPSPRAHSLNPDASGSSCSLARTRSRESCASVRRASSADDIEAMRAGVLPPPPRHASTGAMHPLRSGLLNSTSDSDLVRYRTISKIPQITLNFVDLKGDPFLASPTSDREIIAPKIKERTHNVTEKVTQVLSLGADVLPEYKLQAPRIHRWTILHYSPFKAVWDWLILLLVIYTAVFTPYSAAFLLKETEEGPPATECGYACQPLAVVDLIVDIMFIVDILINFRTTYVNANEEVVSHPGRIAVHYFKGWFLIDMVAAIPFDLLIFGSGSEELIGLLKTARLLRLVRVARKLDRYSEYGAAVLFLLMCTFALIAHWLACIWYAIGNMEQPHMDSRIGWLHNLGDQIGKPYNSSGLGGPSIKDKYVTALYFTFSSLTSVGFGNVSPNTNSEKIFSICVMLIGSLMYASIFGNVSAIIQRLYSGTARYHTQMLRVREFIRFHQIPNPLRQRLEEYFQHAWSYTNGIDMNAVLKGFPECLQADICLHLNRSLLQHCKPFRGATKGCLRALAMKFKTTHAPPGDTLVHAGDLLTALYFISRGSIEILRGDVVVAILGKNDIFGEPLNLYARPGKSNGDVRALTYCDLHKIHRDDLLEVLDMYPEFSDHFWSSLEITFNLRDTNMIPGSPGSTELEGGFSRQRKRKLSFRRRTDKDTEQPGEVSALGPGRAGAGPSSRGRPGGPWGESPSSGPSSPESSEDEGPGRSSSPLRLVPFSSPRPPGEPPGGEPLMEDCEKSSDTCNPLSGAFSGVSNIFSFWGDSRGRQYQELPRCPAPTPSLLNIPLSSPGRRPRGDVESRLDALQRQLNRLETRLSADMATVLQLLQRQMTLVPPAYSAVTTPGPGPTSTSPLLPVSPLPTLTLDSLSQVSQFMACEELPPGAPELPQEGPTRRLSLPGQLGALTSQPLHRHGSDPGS
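Also: peak tail current of the secondary pulse compared with the same well before compound.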

SMILES	hERG current change (%, negative = inhibition) at 10uM [%]
CC(=O)NCC(=O)N1CCCC(C(=O)c2ccc(-c3ccccc3)c(F)c2)C1 (centres unmarked)	-25.1
COc1cc(OC)cc(C(=O)OCC(=O)Nc2ccc(F)cc2F)c1	4.34
c1ccc2c(c1)CC/C2=N/Nc1nc2ccccc2[nH]1	9.49
CCOC(=O)C1CCN(C(=O)C2CCN(S(=O)(=O)N3CCCC3)CC2)CC1	-64.9
Cl.NC(=NC1CCCCC1)c1ccc(Cl)cc1	-39.2
Cc1ccc(N2CC(C(=O)NCCS(=O)(=O)N3CCN(c4ccccc4F)CC3)CC2=O)cc1 (centres unmarked)	13.2
Cc1ccc(SCc2cc(=O)[nH]c(N3CCOCC3)n2)cc1	-0.0128
CCn1nc(C)c(CNC(=O)CC2C(=O)NCCN2Cc2ccc(C)o2)c1C (centres unmarked)	-68.4
O=C(CNC(=O)c1ccc(Br)cc1)OCC(=O)c1ccccc1	10.2
O=C(CS(=O)(=O)c1ccccc1)N1CCN(c2ccccc2)CC1	2.36
COC(=O)c1ccccc1NC(=O)CN1CCN(C(=O)c2ccco2)CC1	-51.6
CC(C)(C)n1nnnc1C(c1ccc(Cl)cc1)N1CCSCC1 (centres unmarked)	-0.553
Cc1ccc(-n2nc(C)c3c2OC(N)=C(C#N)C3c2ccncc2)cc1 (centres unmarked)	7.07
C[C@@H]1CC[C@H]2[C@@H](C)C(=O)O[C@@H]3O[C@@]4(C)CC[C@@H]1[C@]32OO4	0.204
CC(CN1CCOCC1)OC(=O)C(C)(c1ccccc1)c1ccccc1 (centres unmarked)	-8.05
COc1ccc(CN2CCN(C(=O)c3ccco3)CC2)cc1OC.O=C(O)C(=O)O	16.8
Cn1cc(/C=C(\C#N)C(=O)Nc2cccc([N+](=O)[O-])c2)c2ccccc21	28.4
O=C(CCC1CCCCC1)NCCN1C2=NC[C@H](Cc3ccccc3)N2C[C@H]1Cc1ccc(O)cc1	-42
Cc1cccc(C)c1OCc1cc(C(=O)N2CCN(C3CCCC3)CC2)no1	-67.9
O=S(=O)(c1cccc(F)c1)N1CCN(C(=S)NCc2ccccc2)CC1	-0.89
O=C(CCn1nc(-c2ccccc2)ccc1=O)NCCCN1CCCCCC1	-73
COc1ccc(S(=O)(=O)NC(C)CCc2ccccc2)cc1 (centres unmarked)	-3.49
O=C(NCc1ccccn1)C(=O)NCC1OCCN1S(=O)(=O)c1ccc(F)cc1 (centres unmarked)	11.7

SMILES	hERG current change (%, negative = inhibition) at 10uM [%]
O=C(NC(=S)NC1CCCCC1)c1ccccc1	1.5
CN(C)c1ccc(C(c2ccc(N(C)C)cc2)c2ccc([N+](=O)[O-])cc2)cc1	3.74
O=C(NCCSc1ccccc1)c1ccc(Br)cc1	13.5
Cc1nn(CCC(=O)Nc2cccc(C#N)c2)c(C)c1S(=O)(=O)N1CCCCC1	-1.67
CCCC(=O)NC1CCCc2c1cnn2-c1ccc(C)c(C)c1 (centres unmarked)	-72
Cc1nc2ccccc2n1CCc1nc2c3ccccc3nc(SCC(=O)NCc3ccco3)n2n1	-60
COc1ccc(C(=O)NC2CC2)cc1OC1CCN(Cc2ccc(F)cc2)CC1	-81.8
CC(=O)c1ccc(Nc2c3c(c(C#N)c4nc5ccccc5n24)CCC3)cc1	-73.2
C=C(C)[C@@H]1CC=C(CN2CCC(N3CCC(C(=O)N4CCCC4)CC3)CC2)CC1	-82.2
COc1ccccc1Nc1nc(N)nc(CSCCO)n1	15
Cc1ccc(CN2C(=O)S/C(=C\c3ccccc3OCC(=O)O)C2=O)cc1	1.61
CCOc1ccc2c(=O)c(Oc3ccccc3)c(C)oc2c1	-6.41
CC(=O)Nc1ccc(N2CCN(c3ccc(C(F)(F)F)cn3)CC2)nc1	-3.49
CCOc1ccc(C(=O)N2CCCCCC2)cc1	2.03
COc1ccc(C(=S)N2CCCC2)cc1C	4.72
Cc1ccnc(SCCn2c(N3CCN(c4ccccc4)CC3)nc3c2c(=O)[nH]c(=O)n3C)n1	-17.3
Cn1c(-c2ccc(N)cc2)nc2ccccc21	-3.42
COc1cccc(SCC2(O)CCN(C(=O)c3ccc(Cl)cc3)CC2)c1	-69
CCn1c(C2CC(=O)N(c3ccc(C)c(C)c3)C2)nc2ccccc21 (centres unmarked)	-11.5
CCc1ccc(NC2=NCC(c3ccccc3)S2)cc1 (centres unmarked)	-17.5
CCOC(=O)c1[nH]c2ccc(F)cc2c1NC(=O)CN1CCc2cc(OC)c(OC)cc2C1	-0.0862
CC(C(=O)NCc1cccs1)n1cccc1 (centres unmarked)	7.58
CCOC(=O)Nc1ccc2c(c1)OCO2	26.2

SMILES	hERG current change (%, negative = inhibition) at 10uM [%]
COc1ccc(C(=O)NC(=S)SCC(=O)O)cc1	21.8
Cc1cccc(NC(=S)N2CCN(S(=O)(=O)c3ccc(F)cc3)CC2)c1	16.7
Cc1cccc(NC(=O)COc2cccc3c2CCN(Cc2ccccc2)C3=O)c1C	-5.8
CC(NC(=O)C(=O)NCCCn1ccnc1)c1ccccc1 (centres unmarked)	15.6
O=C(COCc1cc(-c2ccc3c(c2)OCO3)on1)Nc1cccnc1	10
Cc1cccc(C)c1NC(=O)CSc1nnc(-c2ccncc2)n1Cc1ccco1	-29.2
Cc1cc(C)c2c(=O)n(CC(=O)NCCCN3CCOCC3)sc2n1	11.4
Cc1ccc(NC(=S)NCCN2CCOCC2)cc1C	-5.31
CSCCC(NS(=O)(=O)/C=C/c1ccccc1)C(=O)NCCc1ccc(S(N)(=O)=O)cc1 (centres unmarked)	7.59
COc1ccccc1N1CCN(C(=O)CCc2nnc3ccc(N4CCCC4)nn23)CC1	-34.1
CCOc1ccc(-n2cc(C(=O)N3CCN(C)CC3)c3cc(OC)c(OC)cc3c2=O)cc1	4.98
CCCNC(=O)c1ccc(N2CCC3(CC2)CC(c2ccccc2)=NO3)c(NC(=O)c2cccc(OC)c2)c1	-68.6
Nc1nc(SCc2ccc(Cl)c(Cl)c2)n[nH]1	10.4
O=C(NCCN1C(=O)S/C(=C\c2ccc(OC(F)F)cc2)C1=O)[C@@H]1CCCN1C(=O)c1cccs1	-63.5
CC(NC(=O)C1CCC(=O)N1Cc1ccccc1Cl)c1ccccc1 (centres unmarked)	12.8
COc1ccc(CC(=O)NNC(=O)CN(C)S(=O)(=O)c2ccc(Cl)cc2)cc1OC	0.252
O=C(CNC(=O)c1cccc(F)c1)OCC(=O)N1CCCc2ccccc21	-0.321
S=C(Nc1ccc2nc(-c3ccccn3)c(-c3ccccn3)nc2c1)N1CCOCC1	-69.6
CCN(CC)c1ccc(CNc2nc3ccccc3n2C)cc1	-49.7
Cl.Fc1ccc(CN2C3=NCCN3c3ccccc32)cc1	-54.9
COCCSc1nc2c(c(=O)[nH]c(=O)n2C)n1Cc1cccc(C)c1	-45.6
O=C(NC(=S)Nc1ccccc1F)c1ccc(Br)o1	8.98
Cc1ccc(C(C)C)c(OCC(=O)Nc2ccc(Cl)cn2)c1	-8.82

SMILES	hERG current change (%, negative = inhibition) at 10uM [%]
N#CCCN1CCN(S(=O)(=O)c2ccc(S(=O)(=O)NC3CCCC3)cc2)CC1	-9.4
CCCCNC(=O)CS(=O)Cc1nc(-c2ccc(C)cc2)oc1C (centres unmarked)	-17.5
COc1ccccc1CN1CCCCC1C(=O)O (centres unmarked)	9.48
O=C(NCCCc1ccccc1)c1ccccc1O	-0.415
COCc1ccc(CN2CCC(N3CCC(C(=O)N4CCCC4)CC3)CC2)o1	8.86
OCCC1CN(Cc2ccn[nH]2)CCN1Cc1ccc(F)c(F)c1 (centres unmarked)	9.54
O=C(CNS(=O)(=O)c1ccccc1)NCC(=O)OCc1ccc(Cl)cc1	13.7
FC(F)(F)c1cccc(Cc2noc(CN3CCCC3)n2)c1	15.6
COc1ccc(NC(=O)c2cc3ccccc3[nH]2)cc1	15.4
N#CCSc1nc(-c2ccccc2)nc2ccccc12	7.83
CCOc1cc(-c2noc(CCC(=O)Nc3cccnc3)n2)ccc1OC	10.4
C/C(=N\NC(=S)NCc1ccccc1)c1ccc2ccccc2c1	15.9
CS(=O)(=O)c1nc(S(=O)(=O)c2ccc(Cl)cc2)c(N2CCC(O)CC2)s1	-13.9
O=C(Nc1cccc(S(=O)(=O)N2CCCCCC2)c1)C1CCN(C(=O)c2ccc(Cl)cc2)CC1	-41.9
Cc1cc(NC(=O)CSCC(=O)N(C)Cc2ccc(Cl)c(Cl)c2)no1	-9.94
CC(=O)N1Cc2cc(N)ccc2Oc2ccccc21	9.9
CCC(=O)N1CCc2cc(S(=O)(=O)N3CCN(C(=O)c4ccco4)CC3)ccc21	-21.8
CCOc1cc(CNCC2CCCN2CC)cc(Cl)c1OC.Cl (centres unmarked)	-18
Cc1ccc(NC(=O)COC(=O)CCc2ccc(S(=O)(=O)N3CCOCC3)cc2)cc1F	-11
COc1ccc(-c2noc(-c3ccoc3C)n2)cc1	39.5
